This note sets out measurements from PubChem BioAssay (Tox21).

Results filed as inconclusive are left out. Active and inactive are the calls of the source. The call rests on the fitted dose curve; in most records, active means well fitted inhibition curve with a large enough effect in the signal ratio in the repeat runs (not every such curve was filed as active); inconclusive means weak or mixed curves, or effect the other way; inactive means flat fitted curve, though single readings scatter; the % refers to the signal ratio.
On the % scale 0 is the no-effect control and ±100 the full control effect; potency means the concentration at half of the fitted maximal effect.

The experiment can be described thus: cAMP Responsive Elements (CRE) small molecule antagonists, cell-based qHTS assay (AID 1963591). As to conditions: CRE-bla HEK293T, beta-lactamase FRET ratio; series mostly up to 92.4 µM; activity change, negative = inhibition: at the top concentration. The source says:
U.S. Tox21 Program National Center for Advancing Translational Sciences [NCATS] Division of Preclinical Innovation [DPI] U.S. Environmental Protection Agency [EPA] National Institutes of Environmental Health Sciences [NIEHS] National Toxicology Program [NTP] U.S. Food and Drug Administration [FDA] Tox21 Assay Overview: CREB (cyclic-AMP Responsive Element Binding Protein) is a cellular transcription factor. It binds to certain DNA sequences called cAMP Responsive Elements (CRE) and regulates the transcription of the genes. […] This cell line can be used to find agonists/antagonists of the cyclic AMP signaling pathway. The activation of the report gene under culture conditions can be detected by fluorescence intensity. This cell line has been used to screen the Tox21 10K compound library to […].
Tox21 Assay Protocol Summary: CRE-bla Hek 293T cells were suspended in assay medium (DMEM containing 10% dialyzed FBS, 0.1 mM NEAA, 1 mM sodium pyruvate and 25 mM HEPES) and dispensed at 2,000 cells/4 uL /well into 1536-well black wall/clear bottom plates using a Multidrop Combi (ThermoFisher Scientific, Waltham, MA) dispenser. After the assay plates were incubated at 37 C/5% CO2 for 18 hrs, 23 nL of compounds dissolved in DMSO, positive controls or DMSO only was transferred to the assay plate by a pintool workstation (Kalypsys, San Diego, CA), followed by addition of 1 […] uL of 1.25uM NKH477 (0.25 uM as final concentration) in assay medium using a Flying Reagent Dispenser (Aurora Discovery, San Diego, CA). The plates were incubated at 37 C and 5% CO2 for 3 hrs. Then 1 uL of LiveBLAzer B/G FRET substrate (Invitrogen, Carlsbad, CA) was added to each well using Bioraptr Flying Reagent Dispenser (FRD, Aurora Discovery, San Diego, CA). The plates were incubated at room temperature for 2 h.
For orientation: Quantitative high-throughput screening tests each substance at several concentrations.
In the case of `O=C(OC1CCCCC1)c1ccccc1C(=O)OC1CCCCC1`, the “activity change, negative = inhibition” value is 16.3% (inactive). As to `CCCCCOC(=O)c1ccccc1C(=O)OCCCCC`, the Potency entry was “inactive”. Regarding `BrCCCCCCBr`, the “activity change, negative = inhibition” value was -0.269% (inactive). On the same count and under the same terms, in the case of `COc1cccc([C@@]2(O)CCCC[C@@H]2CN(C)C)c1` it was 12.5% [at 42.4 µM] (inactive); in that of `CCCCN(N=O)C(=N)N[N+](=O)[O-]`, 1.71% (inactive). Still for that read-out and setting: in the case of `CCOP(=O)(N=C1SCCS1)OCC` it was -17.8% (inactive); in that of `CSC(C)(C)/C=N/O`, 0.23% (inactive). On the same count and under the same terms, as for `C=CC(=O)OCC`, the figure is 0.0243% (inactive). On to `O=P(O)(O)c1ccccc1`, for which the “activity change, negative = inhibition” value is -1.24% (inactive).

As for `O=C(CBr)c1ccccc1`, the “activity change, negative = inhibition” value is 4.21% (inactive). Still for that read-out and setting: in the case of `COC1CC(=C(c2cccs2)c2cccs2)C[N+](C)(C)C1` (stereo not given) it was -0.34% [at 42.4 µM] (inactive).

For `C[C@]12CC[C@@H](O)C[C@@H]1CC[C@@H]1[C@@H]2CC[C@]2(C)C(=O)CC[C@@H]12`, the “activity change, negative = inhibition” value was 0.0775% (inactive). For the compound `COc1c2c(cc3c1OCO3)CCN(C)C2`, the “activity change, negative = inhibition” value was 2.43% [at 42.4 µM] (inactive). `CCOP(=S)(OCC)OC(Cl)C(Cl)(Cl)Cl` (stereo not given): the “activity change, negative = inhibition” value is 9.28% (inactive). Still for that read-out and setting: as for `CC(Cc1ccc(O)cc1)NCC(O)c1cc(O)cc(O)c1` (stereo not given), the figure is 13.7% [at 42.4 µM] (inactive). With `CCCCOC(=O)c1ccccc1N`, the Potency was 61.4 µM (active). As to `N#CCc1ccc(Cl)cc1`, the “activity change, negative = inhibition” value is 4.25% (inactive).

For the compound `Cc1c(COC(=O)[C@@H]2[C@H](/C=C(\Cl)C(F)(F)F)C2(C)C)cccc1-c1ccccc1`, the Potency entry was “inactive”. In the case of `O=C(O)C(O)C(O)C(=O)O` (stereo not given), the “activity change, negative = inhibition” value was -2.76% (inactive). For `CC(=O)[O-].CC(=O)[O-].O.O.O.[Pb+2]`, the “activity change, negative = inhibition” value was 3.16% (inactive). Still for that read-out and setting: in the case of `CCCN(CCC)CCc1c[nH]c2ccccc12` it was 14.5% (inactive); in that of `O=C(Cc1ccccc1)OCCc1ccccc1`, -13.3% (inactive). For `CN1[C@@H]2CC[C@H]1CC(O)C2` (stereo not given in full), the “activity change, negative = inhibition” value was 1.01% (inactive). On to `CC(=O)c1ccc(-c2ccccc2)cc1`, for which the “activity change, negative = inhibition” value is 1.38% (inactive).

Take `O=C(CCl)NCO`: the “activity change, negative = inhibition” value is 7.12% (inactive). The same measure, in the same setting: as for `NC(=O)CI`, the figure is -4.56% (inactive); as for `CCNc1nc(NC(C)C(C)C)nc(SC)n1` (stereo not given), 18.3% (inactive); as for `CC[C@@H](CO)NC(=O)[C@@H]1C=C2c3cccc4c3c(cn4C)C[C@H]2N(C)C1`, 6.53% [at 42.4 µM] (inactive). For `ClSC(Cl)(Cl)Cl`, the “activity change, negative = inhibition” value was -1.23% (inactive). As for `CC(C)C(Br)C(=O)NC(N)=O` (stereo not given), the “activity change, negative = inhibition” value was 0.723% [at 42.4 µM] (inactive). On the same count and under the same terms, in the case of `ClCCCCl` it was -0.162% (inactive). For `N#CN`, the “activity change, negative = inhibition” value was -0.484% [at 240 µM] (inactive). In the case of `CC1NCCOC1c1ccccc1` (stereo not given), the “activity change, negative = inhibition” value is 9.48% [at 42.4 µM] (inactive).

Regarding `CCC1(C2=NCCN2)Cc2ccccc2O1` (stereo not given), the “activity change, negative = inhibition” value is -5.92% [at 42.4 µM] (inactive). In the case of `CC(=O)Nc1ccc2c(c1)Cc1ccccc1-2`, the “activity change, negative = inhibition” value was -13.3% (inactive).

`CCOC(=O)NC(O)C(Cl)(Cl)Cl` (stereo not given): the “activity change, negative = inhibition” value was 0.547% [at 42.4 µM] (inactive).

In the case of `CCN(CC)C(=O)N[C@@H]1C=C2c3cccc4[nH]cc(c34)C[C@@H]2N(C)C1`, the “activity change, negative = inhibition” value is 0.766% [at 42.4 µM] (inactive). For `CCCOC(=O)Cc1ccc(OCC(=O)N(CC)CC)c(OC)c1`, the “activity change, negative = inhibition” value was -3.12% [at 42.4 µM] (inactive). Consider `C=CCC1(C(C)CC)C(=O)NC(=O)NC1=O` (stereo not given), for which the “activity change, negative = inhibition” value is -0.537% [at 42.4 µM] (inactive). The same measure, in the same setting: in the case of `CNC(C)Cc1ccccc1OC` (stereo not given) it was -0.291% [at 42.4 µM] (inactive).
